Source: the OligoGym collection

Each sequence was assayed against KIAA0101 (assay: pooled miR-30 sensor sort-seq; sequence = guide strand). Details: shRNA.
Also: reference of the scale not given here.

Sequence	sensor-assay potency score (higher = more potent)
TTCATCATTTGTGTGATCAGGT	1.01
TTCTTTTTCATCATTTGTGTGA	-0.441
TTACATTCTAGAATACCAGGGT	1.19
TTATTTTCAGCTTTCCTCGATG	-0.0942
TTCCTTTTTGCCACTTGGGAGT	-1.06
ATTTGTGTGATCAGGTTGCAAA	-1.36
TTCAGGAATCTGATTCTCTTTT	-0.732
TTTTTCAGAATCTTTAGGGGAC	0.436
TTTGCTTTTCCTAAGCCACTGC	0.846
TTCCTAAGCCACTGCTTCCTGC	-1.25

These sequences were tested against KIAA0319 in the same assay as above. Details: shRNA.

Sequence	sensor-assay potency score (higher = more potent)
TTCTCTTCTATGAAGGGCCCGT	-0.659
TTCACTAGAAACAGTGACTTTG	-0.766
TTTATTTCTATTAACAAGCATC	-1.13
TTATAATTAGGTTATCTCCAGC	-0.767
TAAGAGTTTGCTTGTGTCCTTG	0.184
TACATAAAACACAATCACGGTG	-0.47
TTATGGTGTGATTTGGTCCTGC	0.156
TAAAACACAATCACGGTGCTGA	1.15
AAATGTATAATCTCCTTCCTGC	0.3
TTCACCTTGGTAGTCTGTGGGG	-0.629
TTCAGCAGCTTTGAGAACCTTG	-0.33
TTTCACTAGAAACAGTGACTTT	-0.974

The sequences below were run against KIAA0368 in the same assay as above. Details: shRNA.

Sequence	sensor-assay potency score (higher = more potent)
TTTTGTAGTCTTTATAAGCTGT	-0.31
TTCTGTAGCACTCTGAATGAGT	-0.327
TTTTCTTGCTCTGTCGCCCGGA	0.627
TTTATTTAAAATCACATCCAAC	-1.25
TTGTATTTGACATTCTCTTTGC	-0.267
TTCTGAATCACACTGTTCCGAT	-0.203
TTTAACTTGACTCTTGTACTGA	0.641
TATTCTGTAATTGTTCATCTGT	0.659
TTTGATGCAACATCTTGGCTAA	0.354
TTGAATAGCAAGTCGAGTCTCA	0.314
TTGAATTTGTATTTGTACCAAA	-0.672
TTAACTTGACTCTTGTACTGAC	0.576

What follows are sequences tested against KIAA0564 in the same assay as above. Details: shRNA.

Sequence	sensor-assay potency score (higher = more potent)
TAGTCTTTGCTTATTGTCCTTG	-0.514
TTTTTCTTTGTAGAACACCAGC	-1.28
TTGAATATAACAACTTAAGTTG	-0.73
TAAACATATATCTTTAACCATG	-1.59
TTTTTTTCTAATGCTGACCTAG	-0.423
